About 7,900 targets were measured; listed, in parts, are those with a hit and a random draw of the rest. About 0.6% of all pairs of compound and target were hits. A number with no mark means an inactive call.
Columns and labels:
Assay in all cases: log2 fold change, soluble protein after heating vs DMSO (PISA); higher = thermal stabilisation; K562 cells, 10 uM, 30 min; active = over 0.2 and 3.5 SD of the protein, either way, in both replicates (recomputed)
saracatinib = compound: CN1CCN(CCOc2cc(OC3CCOCC3)c3c(Nc4c(Cl)ccc5c4OCO5)ncnc3c2)CC1 [saracatinib]
Method in brief: (§1)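 K562 cells at 2×10^6 cells/mL were treated with 10 μM compound for 30 min. Aliquots were heated for 3 min across 48°C-58°C, pooled, and extracted in PBS with 0.5% NP-40 at 4°C; soluble protein was the supernatant after 21,000xg for 90 min. Soluble protein was quantified by TMTpro 16plex LC-MS/MS with channel sums equalised, and reported as log2 fold change in thermal stability against DMSO controls, with values from duplicates.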

sotrastaurin = compound: CN1CCN(c2nc(C3=C(c4c[nH]c5ccccc45)C(=O)NC3=O)c3ccccc3n2)CC1 [sotrastaurin]
Method in brief: as §1

alvocidib = compound: CN1CC[C@H](c2c(O)cc(O)c3c(=O)cc(-c4ccccc4Cl)oc23)[C@H](O)C1 [alvocidib]
Method in brief: as §1

Tubastatin A = compound: CN1CCc2c(c3ccccc3n2Cc2ccc(C(=O)NO)cc2)C1 [Tubastatin A]
Method in brief: as §1

[1] = compound: CNC(=O)C1=CC=CC=C1NC2=NC(=NC=C2Cl)NC3=C(C=C(C=C3)N4CCOCC4)OC
Method in brief: as §1

defactinib = compound: CNC(=O)c1ccc(Nc2ncc(C(F)(F)F)c(NCc3nccnc3N(C)S(C)(=O)=O)n2)cc1 [defactinib]
Method in brief: as §1

rucaparib = compound: CNCc1ccc(-c2[nH]c3cc(F)cc4c3c2CCNC4=O)cc1 [rucaparib]
Method in brief: as §1

[2] = compound: CNc1nc(-c2ccc3c(N)n[nH]c3c2)cc(N2C[C@@H](C(=O)NC3CCCCC3)CC[C@H]2C)n1
Method in brief: as §1

encorafenib = compound: COC(=O)N[C@@H](C)CNc1nccc(-c2cn(C(C)C)nc2-c2cc(Cl)cc(NS(C)(=O)=O)c2F)n1 [encorafenib]
Method in brief: as §1

[3] = compound: COC(=O)[C@H](CCSC)NC(=O)C1=C(C=C(C=C1)NC[C@H](CS)N)C2=CC=CC=C2
Method in brief: as §1

Sequence of UniProt Q9UKG1 (Q9UKG1 whole entry, looked up): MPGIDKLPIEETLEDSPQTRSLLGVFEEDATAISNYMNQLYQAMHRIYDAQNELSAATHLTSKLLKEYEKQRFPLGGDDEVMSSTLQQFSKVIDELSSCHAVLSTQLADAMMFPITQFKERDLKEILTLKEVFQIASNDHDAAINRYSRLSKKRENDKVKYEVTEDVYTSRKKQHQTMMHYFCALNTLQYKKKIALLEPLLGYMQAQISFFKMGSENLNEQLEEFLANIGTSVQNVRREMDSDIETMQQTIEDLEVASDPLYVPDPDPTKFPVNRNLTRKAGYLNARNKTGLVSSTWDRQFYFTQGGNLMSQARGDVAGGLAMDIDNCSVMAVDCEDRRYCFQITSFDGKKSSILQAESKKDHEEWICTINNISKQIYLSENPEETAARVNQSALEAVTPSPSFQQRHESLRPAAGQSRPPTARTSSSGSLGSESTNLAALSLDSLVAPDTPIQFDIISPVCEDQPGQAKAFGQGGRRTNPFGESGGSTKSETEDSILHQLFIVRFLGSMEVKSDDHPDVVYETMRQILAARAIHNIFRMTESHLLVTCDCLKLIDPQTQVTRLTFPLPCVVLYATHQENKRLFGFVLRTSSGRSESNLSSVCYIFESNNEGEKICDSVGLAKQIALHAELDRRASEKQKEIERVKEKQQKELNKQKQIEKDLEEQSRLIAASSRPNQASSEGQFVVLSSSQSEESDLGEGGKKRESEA
Sequence of UniProt Q04771 (Q04771 whole entry, looked up): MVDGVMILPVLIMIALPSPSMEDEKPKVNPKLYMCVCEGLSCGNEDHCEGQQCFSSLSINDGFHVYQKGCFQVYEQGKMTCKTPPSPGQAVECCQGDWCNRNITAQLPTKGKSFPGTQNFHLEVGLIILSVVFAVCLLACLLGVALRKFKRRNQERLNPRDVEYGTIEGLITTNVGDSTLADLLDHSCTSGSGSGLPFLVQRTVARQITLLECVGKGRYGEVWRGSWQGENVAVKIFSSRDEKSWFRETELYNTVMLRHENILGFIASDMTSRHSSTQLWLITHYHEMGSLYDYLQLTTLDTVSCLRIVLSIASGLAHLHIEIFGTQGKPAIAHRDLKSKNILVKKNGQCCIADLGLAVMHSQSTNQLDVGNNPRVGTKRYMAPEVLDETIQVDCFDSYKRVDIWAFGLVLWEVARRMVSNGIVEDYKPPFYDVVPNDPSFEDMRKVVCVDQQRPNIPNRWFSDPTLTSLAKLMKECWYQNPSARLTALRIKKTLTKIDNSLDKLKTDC
Sequence of UniProt Q86UU0 (Q86UU0 whole entry, looked up): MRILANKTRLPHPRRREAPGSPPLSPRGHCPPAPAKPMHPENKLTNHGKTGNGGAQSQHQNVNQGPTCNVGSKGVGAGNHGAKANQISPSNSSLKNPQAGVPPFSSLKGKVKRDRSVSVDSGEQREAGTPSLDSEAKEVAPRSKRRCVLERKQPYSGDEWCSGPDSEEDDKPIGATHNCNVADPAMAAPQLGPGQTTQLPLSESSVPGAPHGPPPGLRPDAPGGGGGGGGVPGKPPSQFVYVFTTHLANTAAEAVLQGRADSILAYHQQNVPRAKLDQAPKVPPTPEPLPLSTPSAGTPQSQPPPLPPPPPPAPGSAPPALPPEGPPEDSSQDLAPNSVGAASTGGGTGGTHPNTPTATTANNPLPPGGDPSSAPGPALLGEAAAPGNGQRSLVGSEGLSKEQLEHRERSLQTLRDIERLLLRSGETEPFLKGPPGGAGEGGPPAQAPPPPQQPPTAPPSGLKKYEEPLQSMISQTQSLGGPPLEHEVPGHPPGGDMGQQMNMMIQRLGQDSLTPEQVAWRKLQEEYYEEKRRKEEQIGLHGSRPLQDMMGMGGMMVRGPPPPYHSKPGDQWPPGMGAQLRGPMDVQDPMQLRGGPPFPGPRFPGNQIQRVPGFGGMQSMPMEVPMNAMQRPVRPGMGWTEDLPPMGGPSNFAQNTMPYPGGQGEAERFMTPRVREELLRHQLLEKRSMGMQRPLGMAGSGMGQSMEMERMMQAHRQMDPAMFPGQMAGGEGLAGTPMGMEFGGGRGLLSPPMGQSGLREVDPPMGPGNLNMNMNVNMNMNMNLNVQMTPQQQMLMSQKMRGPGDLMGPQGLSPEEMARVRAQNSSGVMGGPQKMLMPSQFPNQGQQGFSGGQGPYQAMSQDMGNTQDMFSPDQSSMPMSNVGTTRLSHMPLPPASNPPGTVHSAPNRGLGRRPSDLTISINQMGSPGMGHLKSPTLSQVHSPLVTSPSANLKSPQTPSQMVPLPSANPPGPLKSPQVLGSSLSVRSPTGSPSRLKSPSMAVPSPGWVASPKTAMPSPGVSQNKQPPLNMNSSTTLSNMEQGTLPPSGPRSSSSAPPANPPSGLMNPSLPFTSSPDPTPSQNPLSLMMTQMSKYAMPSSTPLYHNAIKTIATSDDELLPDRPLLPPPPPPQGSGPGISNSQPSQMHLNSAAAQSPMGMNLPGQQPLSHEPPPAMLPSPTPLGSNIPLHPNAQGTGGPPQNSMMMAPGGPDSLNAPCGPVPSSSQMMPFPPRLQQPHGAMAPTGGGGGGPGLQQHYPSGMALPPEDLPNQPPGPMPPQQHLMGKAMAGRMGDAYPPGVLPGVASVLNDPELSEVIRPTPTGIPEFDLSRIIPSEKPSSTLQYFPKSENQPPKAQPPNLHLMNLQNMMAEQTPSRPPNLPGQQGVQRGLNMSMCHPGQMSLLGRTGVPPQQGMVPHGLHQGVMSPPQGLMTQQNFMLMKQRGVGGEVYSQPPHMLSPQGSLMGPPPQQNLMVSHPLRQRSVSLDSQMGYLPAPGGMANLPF
Sequence of UniProt Q92934 (Q92934 whole entry, looked up): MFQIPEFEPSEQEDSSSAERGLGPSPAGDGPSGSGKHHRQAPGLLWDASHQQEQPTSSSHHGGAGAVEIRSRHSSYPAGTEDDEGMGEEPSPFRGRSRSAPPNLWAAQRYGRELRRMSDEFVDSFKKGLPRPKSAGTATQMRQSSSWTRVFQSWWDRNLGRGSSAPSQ
Sequence of UniProt Q5JTZ9 (Q5JTZ9 whole entry, looked up): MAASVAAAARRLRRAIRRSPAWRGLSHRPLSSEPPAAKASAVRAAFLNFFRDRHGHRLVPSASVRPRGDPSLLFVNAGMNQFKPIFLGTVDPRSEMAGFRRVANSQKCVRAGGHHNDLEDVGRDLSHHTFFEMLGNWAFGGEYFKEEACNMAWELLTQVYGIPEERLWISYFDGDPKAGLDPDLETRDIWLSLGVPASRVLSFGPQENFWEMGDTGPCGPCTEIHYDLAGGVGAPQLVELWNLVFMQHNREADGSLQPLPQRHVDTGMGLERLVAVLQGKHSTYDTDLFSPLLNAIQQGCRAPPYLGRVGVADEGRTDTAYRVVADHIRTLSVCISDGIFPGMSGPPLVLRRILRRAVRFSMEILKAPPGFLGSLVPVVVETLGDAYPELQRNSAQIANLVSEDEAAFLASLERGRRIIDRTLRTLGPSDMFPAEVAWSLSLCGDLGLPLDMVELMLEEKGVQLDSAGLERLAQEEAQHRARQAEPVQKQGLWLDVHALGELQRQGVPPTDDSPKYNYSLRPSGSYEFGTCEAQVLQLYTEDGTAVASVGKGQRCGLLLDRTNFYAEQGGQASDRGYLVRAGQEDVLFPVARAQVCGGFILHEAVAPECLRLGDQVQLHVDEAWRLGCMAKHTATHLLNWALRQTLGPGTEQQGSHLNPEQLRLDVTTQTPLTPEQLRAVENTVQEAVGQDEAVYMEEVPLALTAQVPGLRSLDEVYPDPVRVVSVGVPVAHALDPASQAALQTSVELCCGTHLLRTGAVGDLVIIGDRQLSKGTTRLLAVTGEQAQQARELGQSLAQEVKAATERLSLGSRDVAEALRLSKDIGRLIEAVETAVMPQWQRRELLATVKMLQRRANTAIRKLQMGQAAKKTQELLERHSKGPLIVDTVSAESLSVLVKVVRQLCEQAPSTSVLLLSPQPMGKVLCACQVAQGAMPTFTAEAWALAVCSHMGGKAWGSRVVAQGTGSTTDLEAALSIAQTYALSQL
Sequence of UniProt Q9NX38 (Q9NX38 whole entry, looked up): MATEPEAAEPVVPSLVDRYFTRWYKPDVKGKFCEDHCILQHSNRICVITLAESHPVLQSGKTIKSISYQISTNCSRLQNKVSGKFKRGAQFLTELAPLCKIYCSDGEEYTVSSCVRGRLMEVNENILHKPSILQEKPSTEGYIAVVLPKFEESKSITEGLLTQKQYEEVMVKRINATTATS
Sequence of UniProt Q9UJX6 (Q9UJX6 whole entry, looked up): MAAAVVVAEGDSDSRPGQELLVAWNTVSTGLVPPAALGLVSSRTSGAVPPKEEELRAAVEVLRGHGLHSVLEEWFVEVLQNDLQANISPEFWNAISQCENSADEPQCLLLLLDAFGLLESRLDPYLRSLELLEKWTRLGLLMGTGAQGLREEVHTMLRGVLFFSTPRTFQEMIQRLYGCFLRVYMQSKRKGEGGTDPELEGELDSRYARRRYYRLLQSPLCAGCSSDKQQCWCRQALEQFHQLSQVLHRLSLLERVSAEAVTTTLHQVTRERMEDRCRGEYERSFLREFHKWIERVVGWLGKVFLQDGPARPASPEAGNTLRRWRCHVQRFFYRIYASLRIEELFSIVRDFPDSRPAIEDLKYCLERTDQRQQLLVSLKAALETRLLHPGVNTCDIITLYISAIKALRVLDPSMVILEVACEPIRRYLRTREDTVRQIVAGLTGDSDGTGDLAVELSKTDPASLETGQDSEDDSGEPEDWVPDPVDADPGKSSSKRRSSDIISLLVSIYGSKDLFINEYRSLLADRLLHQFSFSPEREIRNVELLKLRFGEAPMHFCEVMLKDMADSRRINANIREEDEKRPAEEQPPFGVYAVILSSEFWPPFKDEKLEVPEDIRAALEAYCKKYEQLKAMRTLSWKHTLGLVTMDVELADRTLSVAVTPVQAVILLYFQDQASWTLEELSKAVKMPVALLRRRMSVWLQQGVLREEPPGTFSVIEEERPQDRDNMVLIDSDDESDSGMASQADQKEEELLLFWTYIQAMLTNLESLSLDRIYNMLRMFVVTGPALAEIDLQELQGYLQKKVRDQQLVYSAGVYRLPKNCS
Sequence of UniProt Q9Y587 (Q9Y587 whole entry, looked up): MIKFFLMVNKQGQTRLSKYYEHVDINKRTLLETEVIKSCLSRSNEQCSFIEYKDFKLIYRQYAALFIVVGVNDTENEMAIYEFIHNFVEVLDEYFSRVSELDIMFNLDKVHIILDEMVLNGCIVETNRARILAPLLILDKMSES

Row | Target | log2 fold change (saracatinib) | log2 fold change (sotrastaurin) | log2 fold change (alvocidib) | log2 fold change (Tubastatin A) | log2 fold change [1] | log2 fold change (defactinib) | log2 fold change (rucaparib) | log2 fold change [2] | log2 fold change (encorafenib) | log2 fold change [3]
1 | APPL1 (UniProt Q9UKG1) | 0.029 | -0.004 | -0.179 | 0.002 | 0.027 | 0.037 | -0.095 | -0.03 | 0.03 | -0.029
2 | BRIX1 (UniProt Q8TDN6) | -0.106 | -0.051 | 0.174 | 0.2 | -0.154 | 0.394 | 0.253 | 0.129 | 0.123 | 0.017
3 | AGRN (UniProt O00468) | 0.062 | 0.065 | -0.009 | -0.01 | 0 | -0.119 | 0.032 | -0.164 | 0.034 | 0.014
4 | ADD3 isoform 2 (UniProt Q9UEY8) | -0.112 | 0.014 | -0.166 | 0.058 |  | -0.025 | -0.036 | -0.172 | -0.166 | -0.025
5 | AASDH (UniProt Q4L235) | 0.011 | -0.067 | -0.035 | 0.16 | -0.014 | -0.091 |  | -0.036 |  | -0.004
6 | BRD3 (UniProt Q15059) | 0.093 | -0.116 | -0.076 | -0.571 (active) | 0.011 | -0.319 | -0.083 | 0.325 | 0.086 | -0.128
7 | BRD2 isoform 2 (UniProt P25440) | 0 | -0.172 | -0.111 | -0.37 | 0.146 | -0.125 |  | 0.255 |  | -0.074
8 | ATR (UniProt Q13535) | -0.044 | -0.013 | -0.107 | 0.02 | 0.014 | -0.035 | 0.008 | 0.039 | 0.008 | -0.024
9 | ARL1 (UniProt P40616) | 0.117 | -0.049 | -0.068 | 0.031 | -0.017 | 0.03 | -0.012 | 0.058 | 0.117 | -0.178
10 | AP2M1 (UniProt C9JTK4) | -0.109 | 0.055 | 0.203 | -0.045 |  | -0.053 | 0.07 | -0.019 | -0.048 | 0.193
11 | BCL9L (UniProt Q86UU0) | -0.042 | 0.042 | -0.012 | 0.053 | -0.017 | -0.014 | 0.026 | -0.092 | -0.033 | 0.069
12 | AFDN isoform 1 (UniProt P55196) | -0.192 | -0.047 | -0.182 |  | -0.025 | 0.021 | 0.009 | -0.175 | 0.018 | -0.302
13 | ACACB (UniProt O00763) | -0.166 | -0.383 | 0.033 | 0.087 | -0.083 | 0.016 | 0.291 | 0.228 | 0.089 | -0.137
14 | ARFGAP1 (UniProt Q8N6T3) | -0.021 | -0.086 | -0.029 | 0.034 | 0.068 | -0.158 | -0.048 | -0.087 | 0.068 | -0.044
15 | APH1A (UniProt Q96BI3) | 0.025 | 0.131 | 0.073 | 0.097 | -0.047 | -0.089 | 0.002 | -0.01 | 0 | -0.111
16 | ASS1 (UniProt P00966) | 0.062 | 0.088 | -0.098 | -0.183 | -0.047 | -0.007 | 0.11 | -0.122 | -0.018 | 0.045

Row | Target | log2 fold change (saracatinib) | log2 fold change (sotrastaurin) | log2 fold change (alvocidib) | log2 fold change (Tubastatin A) | log2 fold change [1] | log2 fold change (defactinib) | log2 fold change (rucaparib) | log2 fold change [2] | log2 fold change (encorafenib) | log2 fold change [3]
17 | AP4S1 (UniProt Q9Y587) | -0.08 | -0.117 | -0.099 |  | -0.05 | 0.059 | 0.039 | -0.072 | 0.073 | 0.008
18 | ADAM15 (UniProt Q13444) | -0.241 | -0.034 | -0.091 | 0.065 | -0.211 | -0.04 |  | 0.073 |  | 0.056
19 | ARAF (UniProt P10398) | 0.037 | -0.022 | 0.013 | -0.004 | -0.084 | -0.023 | 0.01 | 0.023 | 0.177 | -0.067
20 | ABITRAM (UniProt Q9NX38) | 0.035 | -0.188 | -0.107 | -0.007 |  | -0.164 | -0.041 | -0.243 | 0.025 | -0.049
21 | ADK (UniProt P55263) | 0.158 | 0.26 | 0.305 | -0.007 | 0.119 | 0.055 | -0.021 | -0.017 | -0.044 | 0.002
22 | ADD2 (UniProt P35612) | 0.049 | -0.004 | -0.031 | -0.025 | -0.033 | -0.051 | -0.012 | 0.001 | -0.025 | -0.003
23 | BAD (UniProt Q92934) | 0.021 | 0.273 | 0.005 |  | -0.032 | 0.03 | 0.032 | -0.016 | -0.047 | -0.004
24 | BRAF (UniProt P15056) | 0.029 | -0.069 | -0.059 | 0.007 | -0.02 | -0.058 | 0.013 | -0.059 | 0.014 | -0.037
25 | AARS2 (UniProt Q5JTZ9) | 0 | -0.05 | -0.1 | -0.096 | -0.019 | -0.027 | 0.008 | 0.004 | 0 | -0.017
26 | BRD4 (UniProt O60885) | 0.047 | -0.149 | -0.044 | -0.156 | 0.065 | -0.051 | -0.073 | 0.204 | 0.01 | -0.002
27 | ANAPC2 (UniProt Q9UJX6) | -0.003 | -0.084 | -0.02 | 0.009 | -0.011 | -0.049 | 0.027 | -0.063 | 0.124 | 0.006
28 | AUNIP isoform 2 (UniProt Q9H7T9) | -0.007 | -0.085 | 0.053 | 0.278 | 0.189 | 0.043 |  | -0.086 |  | 0.342
29 | ACVR1 (UniProt Q04771) |  | -0.081 | 0.047 | -0.042 | 0 | -0.095 | 0.029 | -0.106 | 0.122 | -0.156
30 | ADD1 isoform 4 (UniProt P35611) |  |  | 0.087 |  |  |  |  |  |  | 
31 | ALG14 (UniProt Q96F25) | 0.049 |  | -0.14 | -0.027 | -0.001 | 0.091 | -0.173 | -0.022 | 0.028 | -0.002
32 | AGAP3 isoform 4 (UniProt Q96P47) |  | -0.233 | -0.011 | 0.166 | -0.033 |  | 0.178 |  | -0.104 | 

— the supplement of paper PMC10849652
